Source: publication PMC4336329 (PLoS ONE, 2015)
Among all 310,000 compounds or so, about 2,200 (0.71%) showed an effect of 50% or more. Effects have a minus sign here. The sample holds strong results, similar compounds and a random draw of the others, so the mix is not that of the screen.

Target: human ether-à-go-go-related gene (hERG) potassium channel (human, UniProt Q12809)
Assay: primary screen, population patch clamp on CHO cells stably expressing hERG; higher = less effect of the substance

Chain of human ether-à-go-go-related gene (hERG) potassium channel (Q12809 whole entry, looked up): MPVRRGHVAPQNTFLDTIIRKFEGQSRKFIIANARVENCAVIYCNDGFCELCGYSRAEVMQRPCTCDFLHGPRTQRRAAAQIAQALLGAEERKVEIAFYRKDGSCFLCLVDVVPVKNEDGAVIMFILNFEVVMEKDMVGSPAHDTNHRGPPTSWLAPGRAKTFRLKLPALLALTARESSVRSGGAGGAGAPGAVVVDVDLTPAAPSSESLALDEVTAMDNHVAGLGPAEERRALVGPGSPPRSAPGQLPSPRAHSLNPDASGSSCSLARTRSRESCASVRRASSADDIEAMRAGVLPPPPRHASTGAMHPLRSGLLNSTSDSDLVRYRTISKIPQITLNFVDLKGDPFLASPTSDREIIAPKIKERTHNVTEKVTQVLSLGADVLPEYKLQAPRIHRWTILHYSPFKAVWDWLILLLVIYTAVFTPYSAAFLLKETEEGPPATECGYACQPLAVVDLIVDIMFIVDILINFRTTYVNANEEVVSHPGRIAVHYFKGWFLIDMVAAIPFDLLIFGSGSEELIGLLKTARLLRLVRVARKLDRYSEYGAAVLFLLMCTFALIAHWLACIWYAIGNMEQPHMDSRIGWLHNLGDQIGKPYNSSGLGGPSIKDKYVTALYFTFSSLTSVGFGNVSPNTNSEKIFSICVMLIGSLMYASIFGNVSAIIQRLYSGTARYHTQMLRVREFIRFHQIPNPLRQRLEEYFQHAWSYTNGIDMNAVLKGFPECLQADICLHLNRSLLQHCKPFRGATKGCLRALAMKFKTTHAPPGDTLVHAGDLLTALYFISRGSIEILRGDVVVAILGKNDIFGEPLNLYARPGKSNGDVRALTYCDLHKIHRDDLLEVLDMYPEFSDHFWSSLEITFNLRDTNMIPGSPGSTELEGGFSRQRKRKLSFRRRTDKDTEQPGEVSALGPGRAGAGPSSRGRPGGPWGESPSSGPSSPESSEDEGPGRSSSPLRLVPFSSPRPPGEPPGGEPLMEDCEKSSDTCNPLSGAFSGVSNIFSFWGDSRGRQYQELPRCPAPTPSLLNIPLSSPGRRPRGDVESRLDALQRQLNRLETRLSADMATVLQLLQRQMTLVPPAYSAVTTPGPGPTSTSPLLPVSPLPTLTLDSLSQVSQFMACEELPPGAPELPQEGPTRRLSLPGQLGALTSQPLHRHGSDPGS

| Compound | hERG current change (%, negative = inhibition) at 1uM [%] |
| --- | --- |
| O=C(c1cc(-c2ccc(Cl)cc2)n[nH]1)N1CCN(C(=O)c2ccco2)CC1 | -69.3 |
| O=[N+]([O-])c1ccc(NC(=S)N2CCN(c3ccc(F)cc3)CC2)cc1 | 13 |
| N=c1c(C(=O)NCc2ccco2)cc2c(=O)n3ccccc3nc2n1C1CCCC1 | -82.2 |
| CC(C)Oc1ccc(C(=O)NC2CCN(Cc3ccccc3)CC2)cc1 | -21 |
| CC(=O)Nc1ccc(CN2CCC(n3nccc3NC(=O)CCc3ccccc3)CC2)cc1 | 11.7 |
| Cc1nc2nc(C)c(CCC(=O)N3CCc4ccccc43)c(C)n2n1 | -36.3 |
| COCCNc1nc(CSc2ccccc2)nc2sc(C)c(C)c12 | 11.8 |
| CCn1c(/C(C#N)=N/O)nc2ccccc21 | 6.1 |
| Cc1cccn2c(=O)c3cc(C(=O)NCc4ccc(F)cc4)c(=N)n(CC4CCCO4)c3nc12 (centres unmarked) | -81.8 |
| CCOc1cc(N2CCOCC2)c(OCC)cc1NC(=O)c1ccc(C)s1 | -1.15 |
| CN(C)c1ccc(CNc2nc(-c3ccccc3)nn2S(C)(=O)=O)cc1 | 14.6 |
| O=C(CSc1ccc2nnc(-c3ccccn3)n2n1)N1CCN(c2ccccc2)CC1 | -89.9 |
| CCc1ccc(N2C(=O)CC(N3CCN(Cc4ccc5c(c4)OCO5)CC3)C2=O)cc1 (centres unmarked) | -1.13 |
| O=C1CC2(CCN(C(=O)c3ccc(Cl)cc3)CC2)Oc2ccccc21 | -63.7 |
| COc1cc(C(=O)NC2CCN(Cc3ccccc3)CC2)cc(Cl)c1OC | -1.24 |
| Cc1ccc(Cn2c(=N)c(S(=O)(=O)c3ccc(C)cc3)cc3c(=O)n4ccccc4nc32)cc1 | 6.66 |
| COc1cc(/C=C(\C#N)C(=O)Nc2ccccc2F)ccc1OCCN1CCOCC1 | -25.6 |
| C=CCNC(=O)/C(=C\c1ccc(OC)cc1)NC(=O)c1ccc([N+](=O)[O-])cc1 | -64.7 |
| CC[C@H]1CN(C)CCc2c([nH]c3ccccc23)C(=O)C[C@@H]1/C(=C\OC)C(=O)OC | -53.3 |
| O=C(O)C(=O)O.c1ccc(Cc2ccc(OCCCNC3CCCC3)cc2)cc1 | -3.05 |
| C=CC[N+]1(CC=C)CCOCC1.[Br-] | 34.2 |
| O=C(N/C(=C\c1ccc(Cl)cc1)C(=O)N1CCOCC1)c1ccc([N+](=O)[O-])cc1 | -88.2 |
| CN1CCN(C(=O)/C(=C/c2ccc(F)cc2)NC(=O)c2ccccc2)CC1 | -80.8 |
| CCN1CCN(CC(O)COC(c2ccccc2)c2ccccc2)CC1 (centres unmarked) | 7.15 |

| Compound | hERG current change (%, negative = inhibition) at 1uM [%] |
| --- | --- |
| CCCCCCCNC1=CC(=O)CC(c2ccccc2)C1 (centres unmarked) | -63.2 |
| CCN(CC)c1ccc(/C=C/c2ccc3ccc(OC)cc3[n+]2CC)cc1.[I-] | -85 |
| CC(=O)c1ccc(OCCCC(=O)Nc2cccc(S(=O)(=O)N3CCCCC3)c2)cc1 | -3.68 |
| COc1ccc(-c2cc(C3CCN(Cc4ccc([N+](=O)[O-])cc4)CC3)[nH]n2)cc1 | -44.3 |
| O=C(CCNS(=O)(=O)c1cccc2nsnc12)Nc1ccc2c(c1)OCCO2 | 12 |
| O=C(CCNS(=O)(=O)c1ccccc1F)N1CCN(Cc2ccccc2)CC1 | 8.79 |
| COc1ccc(COC(=O)c2ccc(C)c(S(=O)(=O)N3CCOCC3)c2)cc1F | 16 |
| O=C(NCCCN1CCCC1)c1ccc(CSCc2cccc(Cl)c2)o1 | -30.4 |
| CCCCc1nnc(NC(=O)COC)s1 | 16.3 |
| Cc1cccc(NC(=O)CN2CCN(C(=O)c3cccc(-n4cnnn4)c3)CC2)c1C | -11.9 |
| O=C(NC1CCN(Cc2ccccc2)CC1)c1ccc2c(c1)[nH]c(=O)n2Cc1ccc(F)cc1 | 6.14 |
| COc1ccccc1NC(=O)CN1CCN(CC(=O)Nc2ccc3c(c2)OCO3)CC1 | -67.3 |
| Cn1c(SCC(=O)Nc2ccc3c(c2)OCCO3)nnc1-c1ccccn1 | 6.5 |
| COc1ccc(NC(=O)CSc2nnc(Cn3c(=O)sc4ccccc43)n2C)c(OC)c1 | -2.58 |
| CCO[C@@H]1OC(C(=O)N2CCN(C)CC2)=C[C@H](c2csc3ccccc23)[C@H]1CCCO | 0.669 |
| Cc1cccc(-n2c(O)c(/C=N/NC(=O)c3ccccc3Cl)c3ccccc3c2=O)n1 | 9.11 |
| O=C(OCc1cccc(Cl)c1)c1cc([N+](=O)[O-])ccc1N1CCOCC1 | -5.04 |
| COc1ccc(-c2[nH]ncc2CN(C)CCCN2CCOCC2)cc1F | 12 |
| Cc1cccc(C)c1OCC(O)CN1CCc2ccccc2C1.Cl (centres unmarked) | -24.3 |
| COc1cccc(CN2CCCC(CNC(=O)c3ccc(F)cc3)C2)c1OC (centres unmarked) | -12.6 |
| Cc1cc(C)c2[nH]c3nc(SCC(=O)O)nnc3c2c1 | 16.7 |
| Cc1cc(=O)c(C(=O)O)nn1-c1ccccc1 | 8.46 |
| Cc1cc(C)nc(SCc2nnc(SCC(N)=O)n2Cc2ccco2)n1 | -3.7 |
| COc1cc(Nc2c3ccccc3nc3ccccc23)cc(OC)c1OC | -32.7 |

| Compound | hERG current change (%, negative = inhibition) at 1uM [%] |
| --- | --- |
| CCCN1CCC(=O)N([C@H](CSc2ccc(OC)cc2)CC(C)C)CC1 | -42.3 |
| COc1ccc(C(OCC(O)CN(C)C2CCCCC2)c2ccc(OC)cc2)cc1 (centres unmarked) | -29.3 |
| C/C(=N/NC(=O)c1cccnc1)C1=C(O)CC(C)(C)CC1=O | 18.4 |
| COc1ccc(N2CCN(C(=O)CN3C(=O)C4CC=CCC4C3=O)CC2)cc1 (centres unmarked) | 15.7 |
| CCN(CC)CCN1C(=O)c2ccccc2NC1c1ccc(F)cc1 (centres unmarked) | -30.5 |
| COc1ccc(CNC(=O)C2CSC(=O)C2)cc1 (centres unmarked) | 8.88 |
| Cn1c(=O)[nH]c(=O)c2c1nc(SCCN1CCCCC1)n2CCCc1ccccc1 | -57.3 |
| CCOc1ccc2[nH]c3c(N4CCN(C(=O)c5ccco5)CC4)ncnc3c2c1 | -3.41 |
| Cc1ccc(-c2nc3ccccc3c(=O)n2-c2ncccc2C)cc1 | 0.712 |
| CCN(CC(=O)Nc1ccccc1C(F)(F)F)C(=O)CCS(=O)(=O)c1ccc(Cl)cc1 | 9.68 |
| Cc1ccccc1CN1CCC(n2nccc2NC(=O)c2cccnc2)CC1 | 4.68 |
| COc1cccc(CN2CC(C(=O)N3CCN(c4ccc(Cl)cc4)CC3)CCC2=O)c1 (centres unmarked) | -53.3 |
| O=C(CSc1nc2ccccc2c(=O)n1Cc1ccco1)N1CCCCCC1 | -82.8 |
| CCCCCOc1ccc(/C=C/c2c([N+](=O)[O-])c(=O)n(C)c(=O)n2C)cc1 | 12.2 |
| CCCCCCCCCCCCCCCC(=O)OC/C=C(C)/C=C/C=C(C)/C=C/C1=C(C)CCCC1(C)C | 10.2 |
| CCN(c1ccc(NC(=O)c2ccc(Cl)nc2)cc1)C(C)C | 12.2 |
| C[N+]1=C(/C=C/Nc2ccccc2)C(C)(C)c2ccccc21.[O-][Cl+3]([O-])([O-])[O-] | -62.8 |
| Cc1ccc(Cl)cc1NC(=O)C1CCCN(S(C)(=O)=O)C1 (centres unmarked) | 7.81 |
| CCOc1ccc(-c2cn3ccccc3n2)cc1 | -1.48 |
| COc1ccc(C(CCNCc2ccc(N(C)C)cc2)C(C)C)cc1 (centres unmarked) | 2.49 |
| Cc1ccc(C#CC[N+]2(C)CCCCC2)cc1.[Br-] | 14.2 |
| O=c1[nH]c2ccccc2nc1-c1c[nH]c2ccccc12 | 17.9 |
| CCC(C)(C)NC(=O)CN(C(=O)c1snc(C(N)=O)c1N)c1ccc2c(c1)OCO2 | 3.43 |
| COc1ccc(C(=O)C2CCCN(Cc3ccc(C)s3)C2)c(OC)c1 (centres unmarked) | -2.87 |

| Compound | hERG current change (%, negative = inhibition) at 1uM [%] |
| --- | --- |
| CC(/C=C/c1ccc(N(C)C)cc1)=N\N=C(/N)SC1CC(=O)N(c2ccc(C(=O)O)cc2)C1=O (centres unmarked) | 3.7 |
| CCOC(=O)C1C(=O)CC(C)(O)C(C(=O)OCC)C1c1ccc(OC)cc1 (centres unmarked) | -0.912 |
| Cc1cc(C)nc(-n2nc(C)cc2NC(=O)CN2CCc3ccccc3C2)n1 | -26.4 |
| CC1CCN(CCCNC(=O)c2ccc(CSCc3cccc(Cl)c3)o2)CC1 | -62.4 |
| O=C(CCC(=O)N1CCOc2ccc(Cl)cc21)NCCCN1CCC(Cc2ccccc2)CC1 | -64.7 |
| CC(C)c1ccc(C(=O)NCCCN2CCOCC2)cc1 | 2.78 |
| CC1CCC(C(C)C)C(OC(=O)COC(=O)c2cccn2C)C1 (centres unmarked) | 17.6 |
| COc1ccc2oc(C(=O)NCc3ccccc3CN3CCCC3)c(C)c2c1 | -27.2 |
| Cc1ccc(NC(=O)NC2CCCCCCC2)cc1C | 11.5 |
| CCOc1cccc2sc(N(CCN(CC)CC)C(=O)c3cccc([N+](=O)[O-])c3)nc12.Cl | -44.9 |
| CCOC(=O)C1(Cc2cccc(OC)c2)CCN(Cc2cccc(O)c2)CC1 | -9.46 |
| CCCN1C2CCCC1CC(NC(=S)Nc1cc(C)ccc1C)C2 (centres unmarked) | 8.55 |
| Clc1ccc(CSc2nnc(-c3cccnc3)n2Cc2ccco2)c(Cl)c1 | -42.3 |
| CCOc1ccc(C(=O)n2cnnc2N)cc1 | 16.9 |
| Cc1nc2ccccn2c1C(=O)N=Nc1c(O)[nH]c2ccccc12 | 13.2 |
| CC(=O)N1CCN(CC(=O)Nc2ccc([N+](=O)[O-])cc2Br)CC1 | -60.4 |
| O=C(c1ccc(OC2CCN(C/C=C/c3ccc(F)cc3)CC2)cc1)N1CCCCC1 | -19.2 |
| COc1ccc(S(=O)(=O)Nc2ccc(Cc3ccncc3)cc2)cc1C | 0.33 |
| CC(C)C[NH+]=c1cc(-c2ccccc2)oc2ccc(Cl)cc12.F[B-](F)(F)F | -81.1 |
| CCC(C)(C)C1CCc2[nH]nc(C(=O)O)c2C1 (centres unmarked) | 11.9 |
| N#CCC(=O)Nc1nc(-c2ccc3c(c2)OCCO3)cs1 | 8.5 |
| COc1cccc(CCN2CCC(CNS(=O)(=O)c3cc(-c4cc(C)no4)ccc3C)CC2)c1 | -20.1 |
| Cc1ccc(-n2c(SCC(=O)NC3CCCCC3)nc3c(c2=O)SCC3)cc1 | 9.81 |
